# Assay results: PubChem BioAssay AID1846 (The Scripps Research Institute Molecular Screening Center, 2009)
# Out of some 2,300 compounds screened, about 1,500 (65%) were called active. Rule as the data show it: active = inhibition above about 18%; inactive = the rest. The set was probably picked from earlier hits. Not all results are given here.
# Target: Heat shock protein HSP 90-alpha (Homo sapiens) (UniProt P07900)
# Assay: HSP90 inhibitors, confirmation, cell lysate, luminescence (AID 1846);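 also: 0% = vehicle wells and 100% = reference inhibitor wells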
# Conditions: rabbit reticulocyte lysate, luciferase refolding luminescence, 3 h; at 5.9 µM; hits give high values
row,SMILES,inhibition
1,COc1ccc(Nc2ncnc3ccc(Br)cc23)c(OC)c1,54.7% (active)
2,CCOc1ccc(N/C=C/C(=O)c2ccccc2)cc1,75.5% (active)
3,Cc1nc(NC(=O)c2cccc(Cl)c2)sc1-c1csc(Nc2cccc(Cl)c2)n1,23.7% (active)
4,CN(C)c1ccc(-n2cccc2/C=N/n2cnnc2)cc1,45.9% (active)
5,CCOC(=O)c1nc(C)n(-c2ccc(Cl)cc2Cl)n1,0.2% (inactive)
6,O=C(Nc1ccc2c(c1)OCCO2)C1CCCN(c2ncccn2)C1 (centres undefined),34.1% (active)
7,COc1ccc(C(=O)/C=C/Nc2ccccn2)cc1,96.8% (active)
8,Cc1nnc(SCC(=O)N2c3ccccc3C(C)(c3ccc(Cl)cc3)CC2(C)C)s1 (centres undefined),8.97% (inactive)
9,Cc1ccc(C(=O)COC(=O)c2cccc(N3C(=O)c4c(C)nc5ccccc5c4C3=O)c2)cc1C,4.83% (inactive)
10,O=c1oc(/C=C/c2ccccc2)nc2ccccc12,33% (active)
11,COc1cc(NS(=O)(=O)c2ccc3ccccc3c2)c2ncccc2c1,10.9% (inactive)
12,CCc1ccc(Nc2ncc3c(n2)CC(c2ccco2)CC3=O)cc1 (centres undefined),-4.8% (inactive)
13,CCN(CCCNC(=O)c1ccc2c(c1)NC(=O)CN2C)c1cccc(C)c1,14.4% (inactive)
14,COc1ccc(-c2cn3ccc(C)cc3n2)cc1,83.5% (active)
15,O=[N+]([O-])/C=C/c1ccc2c(ccn2Cc2ccccc2)c1,68.7% (active)
16,O=C(OC1CCOC1=O)c1ccc(-c2nc3ccccc3s2)s1 (centres undefined),60.6% (active)
17,O=C(Nc1nc2ccccc2s1)c1ccc2c(c1)OCO2,57.7% (active)

row,SMILES,inhibition
1,CC(OC(=O)c1ccc2noc(-c3ccccc3)c2c1)C(N)=O (centres undefined),2.1% (inactive)
2,Cc1cc(C(=O)COC(=O)C2CC2)c(C)n1-c1ccc(F)cc1,87.3% (active)
3,CCCCC(=O)Nc1nc(C)c(-c2csc(Nc3ccc(Cl)cc3)n2)s1,7.3% (inactive)
4,N#C/C=C\Oc1ccc(Cl)cc1N,-1.37% (inactive)
5,Oc1c(C=Nc2cccc3nsnc23)ccc2ccccc12,6.47% (inactive)
6,Nc1ccc(-c2nnc(-c3ccccc3)o2)cc1,4.47% (inactive)
7,Cc1ccc(Nc2nc(-c3sc(NC(=O)c4ccccc4)nc3C)cs2)cc1,15.7% (inactive)
8,O=C(Nc1ccccc1C(=O)O)c1ccc(N2C(=O)C3CC=CCC3C2=O)cc1 (centres undefined),25.4% (active)
9,c1ccc(-c2ccc3c(c2)NC(C2Nc4cc(-c5ccccc5)ccc4O2)O3)cc1 (centres undefined),8.8% (inactive)
10,Cc1ccc2nc(-c3ccc(Br)cc3)cn2c1,82% (active)
11,CCCCOCCCNC(=O)c1ccccc1OCC,-3.83% (inactive)
12,COc1ccc(-c2nc(-c3ccccc3)no2)c(OC)c1,84.8% (active)
13,Cc1cnc(NC(=O)c2ccccn2)s1,39.7% (active)
14,O=C(Nc1ccccc1)c1ccc2c(c1)OCCCO2,49.6% (active)
15,Cc1ccc(C(=O)CSc2ccccc2C(=O)O)cc1,42.3% (active)
16,CC(C)CNC(=O)CC(NCC(C)C)C(=O)O (centres undefined),-4% (inactive)
17,COC(=O)c1sc(NC(=O)c2csc3c2CCCC3)nc1C,12.5% (inactive)
